Among all 5,500 compounds or so, about 2,000 (36%) were called active. Not shown: some 18% with an inconclusive outcome. Cut-off read from the data, not from the text of the source: active = normalized growth mostly below about 0.91 (no sharp cut-off); inconclusive = no clear call, values can overlap the other calls; inactive = mostly above about 0.92. Some of the results follow.
Test: chemical genetic growth profiling, strain panel (AID 1159580);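 note: tested at 20 µM; growth read once vehicle control cultures reached saturation at 30 °C; 1 = growth at the plate median or of vehicle wells; lower values mean less growth of the strain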
Conditions: S. cerevisiae deletion strains, growth OD

Measured: normalized growth

COc1cc(O)c(C(=O)/C=C/c2ccc(O)c(OC)c2)c(OC)c1
inactive: locus YAL021C, strain ccr4, stronger effect = lower value 0.948 | locus YAL030W, strain snc1, stronger effect = lower value 0.972 | locus YBL061C, strain skt5, stronger effect = lower value 0.983 | locus YBR009C, strain hhf1, stronger effect = lower value 0.948 | locus YBR023C, strain chs3, stronger effect = lower value 0.979 | locus YBR171W, strain sec66, stronger effect = lower value 0.971 | locus YBR231C, strain swc5, stronger effect = lower value 0.951 | locus YBR279W, strain paf1, stronger effect = lower value 0.989 | locus YCL011C, strain gbp2, stronger effect = lower value 0.947 | locus YCL016C, strain dcc1, stronger effect = lower value 0.981 | locus YCL061C, strain MRC1, stronger effect = lower value 0.984 | locus YCL069W, strain vba3, stronger effect = lower value 0.972 | locus YCR088W, strain abp1, stronger effect = lower value 0.976 | locus YDL005C, strain med2, stronger effect = lower value 0.976 | locus YDL040C, strain nat1, stronger effect = lower value 0.975 | locus YDR001C, strain nth1, stronger effect = lower value 0.98 | locus YDR069C, strain doa4, stronger effect = lower value 0.907 | locus YDR137W, strain rgp1, stronger effect = lower value 0.947 | locus YDR159W, strain sac3, stronger effect = lower value 0.941 | locus YDR195W, strain ref2 0.972 | locus YDR297W, strain sur2, stronger effect = lower value 0.975 | locus YDR334W, strain swr1, stronger effect = lower value 0.936 | locus YDR335W, strain msn5, stronger effect = lower value 0.973 | locus YEL037C, strain rad23, stronger effect = lower value 0.949 | locus YEL061C, strain CIN8 (second series), stronger effect = lower value 0.977 | locus YER015W, strain faa2, stronger effect = lower value 0.973 | locus YER016W, strain bim1, stronger effect = lower value 0.981 | locus YER111C, strain swi4, stronger effect = lower value 0.965 | locus YGL167C, strain pmr1, stronger effect = lower value 0.975 | locus YGL173C, strain kem1, stronger effect = lower value 0.962 | locus YGL227W, strain vid30, stronger effect = lower value 0.987 | locus YGL240W, strain doc1, stronger effect = lower value 0.928 | locus YHR013C, strain ard1, stronger effect = lower value 0.902 | locus YHR027C, strain rpn1, stronger effect = lower value 0.965 | locus YHR030C, strain SLT2, stronger effect = lower value 0.96 | locus YHR079C, strain IRE1, stronger effect = lower value 0.973 | locus YHR142W, strain chs7, stronger effect = lower value 0.923 | locus YJL092W, strain hpr5, stronger effect = lower value 0.961 | locus YJL095W, strain BCK1 (second series), stronger effect = lower value 0.979 | locus YJL095W, strain BCK1, stronger effect = lower value 0.982 | locus YJL115W, strain asf1, stronger effect = lower value 0.969 | locus YJL129C, strain trk1, stronger effect = lower value 0.965 | locus YJL154C, strain vps35, stronger effect = lower value 0.987 | locus YJL166W, strain qcr8, stronger effect = lower value 0.94 | locus YJL187C, strain SWE1, stronger effect = lower value 0.979 | locus YJR066W, strain TOR1, stronger effect = lower value 0.926 | locus YKL160W, strain elf1, stronger effect = lower value 0.968 | locus YKR026C, strain gcn3, stronger effect = lower value 0.977 | locus YKR091W, strain srl3, stronger effect = lower value 0.985 | locus YLL001W, strain dnm1, stronger effect = lower value 0.984 | locus YLL026W, stronger effect = lower value 0.972 | locus YLL041C, strain sdh2, stronger effect = lower value 0.961 | locus YLR027C, strain aat2, stronger effect = lower value 0.928 | locus YLR113W, strain HOG1, stronger effect = lower value 0.967 | locus YLR221C, strain rsa3, stronger effect = lower value 0.908 | locus YLR258W, strain gsy2, stronger effect = lower value 0.961 | locus YLR262C, strain YPT6 (second series), stronger effect = lower value 0.884 | locus YLR320W, strain mms22, stronger effect = lower value 0.947 | locus YLR342W, strain FKS1, stronger effect = lower value 0.961 | locus YLR357W, strain rsc2, stronger effect = lower value 0.983 | locus YLR370C, strain arc18, stronger effect = lower value 0.977 | locus YLR384C, strain iki3, stronger effect = lower value 0.992 | locus YML120C, strain ndi1, stronger effect = lower value 0.975 | locus YMR125W, strain sto1, stronger effect = lower value 0.899 | locus YMR129W, stronger effect = lower value 0.981 | locus YMR205C, strain PFK2, stronger effect = lower value 0.988 | locus YMR231W, strain pep5, stronger effect = lower value 0.942 | locus YNL183C, strain NPR1, stronger effect = lower value 0.955 | locus YNL209W, strain ssb2, stronger effect = lower value 0.986 | locus YNL248C, strain rpa49, stronger effect = lower value 0.906 | locus YNL322C, strain KRE1 (second series), stronger effect = lower value 0.985 | locus YNR049C, strain mso1, stronger effect = lower value 0.977 | locus YOR001W, strain rrp6, stronger effect = lower value 0.922 | locus YOR070C, strain gyp1, stronger effect = lower value 0.962 | locus YOR080W, strain dia2, stronger effect = lower value 0.986 | locus YOR083W, strain WHI5, stronger effect = lower value 0.98 | locus YOR106W, strain vam3, stronger effect = lower value 0.896 | locus YOR231W, strain MKK1, stronger effect = lower value 0.967 | locus YOR265W, strain rbl2, stronger effect = lower value 0.965 | locus YOR270C, strain vph1, stronger effect = lower value 0.845 | locus YOR290C, strain snf2, stronger effect = lower value 0.939 | locus YPL051W, strain arl3, stronger effect = lower value 0.928 | locus YPL078C, strain atp4, stronger effect = lower value 0.972 | locus YPL106C, strain sse1, stronger effect = lower value 0.911 | locus YPL240C, strain hsp82, stronger effect = lower value 0.976 | locus YPL256C, strain CLN2, stronger effect = lower value 0.928
active: locus YAL026C, strain drs2, stronger effect = lower value 0.896 | locus YDR392W, strain spt3, stronger effect = lower value 0.532 | locus YEL003W, strain gim4, stronger effect = lower value 0.82 | locus YER155C, strain BEM2 (second series), stronger effect = lower value 0.83 | locus YFR010W, strain ubp6, stronger effect = lower value 0.899 | locus YGL253W, strain hxk2, stronger effect = lower value 0.877 | locus YJL164C, strain tpk1, stronger effect = lower value 0.889 | locus YMR058W, strain fet3, stronger effect = lower value 0.812 | locus YNL071W, strain lat1, stronger effect = lower value 0.877

Reference: PubChem BioAssay AID1159580 (chemical genetic matrix, 2015)
